Assay results from PubChem BioAssay.
Active and inactive are the calls of the source. Unless noted, no rule for the calls is given here.

How the values were obtained:
[1] = test system: Wnt5a (protein binding on small-molecule microarray); test: Wnt5a binders on small-molecule microarray, primary screen, biophysical, 635/667 nm fluorescence (AID 1142); details: 635 nm fluorescence, higher = more signal;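 also: fluorescence read at 667 nm with signal to noise per printed feature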
[2] = cell viability in Huh7 cells, primary screen, cytotoxicity control for HCV replication inhibitor project, CellTiter-Glo luminescence, basal, 48 h (AID 1143); details: Huh7 HCV replicon, higher = more signal, called active from +8 up or from −8 down;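 also: Huh7 hepatoma cells carrying a hepatitis C replication reporter with no stimulus; test concentration not given here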
[3] = P. aeruginosa biofilm formation inhibitors, primary screen, PAO1 strain, BacTiter-Glo luminescence, LB-PBS (AID 1144); details: 12 h, higher = more signal
[4] = CREB reporter modulators without forskolin, primary screen, cell-based, PC12, CRE-LacZ reporter, unstimulated (AID 1145); details: no forskolin, luminescence, 4.5 h, higher = more signal, called active from +8 up or from −8 down
[5] = CREB reporter modulators under forskolin, primary screen, cell-based, PC12, CRE-LacZ reporter, forskolin-stimulated (AID 1146); details: luminescence, 4.5 h, higher = more signal, called active from +8 up or from −8 down;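 also: PC12 cells with 6xCRE LacZ reporter stimulated by forskolin 10 µM; beta-galactosidase reporter signal reflecting CREB driven transcription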
[6] = target: Streptavidin (Streptomyces avidinii) (UniProt P22629); test: streptavidin binders on small-molecule microarray, primary screen, artefact control for SMM compound annotation, biophysical, 635/667 nm fluorescence (AID 1147); details: streptavidin binding, higher = more signal;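 also: signal reflects streptavidin binding to arrayed compounds as a control protein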
Sequence of Streptavidin (Streptomyces avidinii) (P22629 whole entry, looked up): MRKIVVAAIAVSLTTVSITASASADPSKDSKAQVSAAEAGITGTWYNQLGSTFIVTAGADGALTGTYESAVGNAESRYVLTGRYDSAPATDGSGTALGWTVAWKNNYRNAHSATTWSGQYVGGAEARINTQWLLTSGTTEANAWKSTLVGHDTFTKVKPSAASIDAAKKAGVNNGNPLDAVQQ

[7] = small-molecule binders of probe aInhba, primary screen, biochemical, small-molecule microarray, 635/667 nm fluorescence (AID 1148); details: higher = more signal;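 also: score merges 667nm spot fluorescence with signal-to-noise for antibody binding to printed compounds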
Torsin-1A (Homo sapiens) [8] = target: Torsin-1A (Homo sapiens) (UniProt O14656); test: torsin A binders from cell lysate, primary screen, small-molecule microarray, wild-type, 635/667 nm (AID 1149); details: COS7 hTOR1A-WT lysate, 635 nm fluorescence, higher = more signal
Sequence of Torsin-1A (Homo sapiens) (O14656 whole entry, looked up): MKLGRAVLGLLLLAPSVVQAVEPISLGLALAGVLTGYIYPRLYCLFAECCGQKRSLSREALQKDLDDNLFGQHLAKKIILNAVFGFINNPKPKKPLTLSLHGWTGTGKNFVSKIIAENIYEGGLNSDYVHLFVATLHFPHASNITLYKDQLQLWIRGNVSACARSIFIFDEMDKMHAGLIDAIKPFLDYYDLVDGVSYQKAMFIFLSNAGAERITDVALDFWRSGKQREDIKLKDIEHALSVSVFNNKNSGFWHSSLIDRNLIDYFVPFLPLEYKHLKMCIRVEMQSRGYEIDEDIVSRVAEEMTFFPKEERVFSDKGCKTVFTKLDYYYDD

Torsin-1A (Homo sapiens) [9] = target: Torsin-1A (Homo sapiens) (UniProt O14656); test: small-molecule binders of mutant TOR1A in lysate, primary screen, cell lysate, small-molecule microarray, COS7 lysate, 635/667 nm fluorescence (AID 1150); details: COS7 hTOR1A mutant lysate, 635 nm fluorescence, higher = more signal;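 also: score pools 667 nm emission and signal to noise measuring lysate protein binding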
[10] = test system: Sonic hedgehog protein (Shh); test: small-molecule binders of Shh protein, primary screen, biochemical, small-molecule microarray, 635/667 nm fluorescence (AID 1151); details: small-molecule microarray binding, 635 nm fluorescence; higher = more signal;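 also: Shh protein binding to compounds spotted on small-molecule microarray slides; score combines spot fluorescence intensity with signal-to-noise across triplicate slides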
[11] = E. coli DRC41 culture turbidity changes, primary screen, E. coli filamentation inducer project, strain DRC41, OD650, 48 h (AID 1152);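 also: E. coli MC1000 strain DRC41 lacking acrAB efflux pump and sulA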; details: E. coli DRC41 (acrAB sulA), higher = more signal, called active from +8 up or from −8 down
[12] = small-molecule binders of probe aLefty1, primary screen, biochemical, small-molecule microarray, 635/667 nm fluorescence (AID 1153); details: higher = more signal;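 also: score merges spot fluorescence with signal-to-noise ratio from the scanned slide images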
[13] = PSAC antagonists in infected red cells, primary screen, cell-based, P. falciparum Indochina, OD700, 1 h (AID 1154); details: P. falciparum Indochina infected RBC osmotic lysis, higher = more signal, called active from +8 up or from −8 down
[14] = PSAC antagonists in infected red cells, primary screen, cell-based, P. falciparum Indochina, OD700, 2 h (AID 1155);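 also: lysis reports solute entry through the parasite surface anion channel PSAC; channel blockers reduce lysis of infected cells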; details: P. falciparum Indochina infected erythrocytes, osmotic lysis OD700; higher = more signal, called active from +8 up or from −8 down
[15] = osmotic lysis modulators in infected erythrocytes, primary screen, PSAC antagonist project, cell-based, P. falciparum Indochina, OD700, 3 h (AID 1156); details: higher = more signal, called active from +8 up or from −8 down
[16] = PSAC antagonists in infected red cells, primary screen, cell-based, P. falciparum Indochina, OD700, 18 h (AID 1157); details: P. falciparum Indochina infected erythrocytes, osmotic lysis OD700, 18 h; higher = more signal, called active from +8 up or from −8 down
[17] = modulators of S6 phosphorylation in cells, primary screen, cell-based, A549, cytoblot, luminescence, serum-stimulated (AID 1158); details: A549 phospho-S6 cytoblot, 5 h, higher = more signal;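 also: serum-stimulated A549 lung adenocarcinoma cells; signal is phosphorylated S6 detected by cytoblot immunostaining with HRP secondary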
[18] = target: NADPH oxidase 2 (Homo sapiens) (UniProt P04839); test: NOX2-dependent H2O2 signal modulators, primary screen, NOX inhibitor project, cell-based, HEK293-NOX2, PMA-stimulated, Amplex Red fluorescence (AID 1159); details: 45 min, higher = more signal, called active from +8 up or from −8 down; also: test concentration not given here
Sequence of NADPH oxidase 2 (Homo sapiens) (P04839 whole entry, looked up): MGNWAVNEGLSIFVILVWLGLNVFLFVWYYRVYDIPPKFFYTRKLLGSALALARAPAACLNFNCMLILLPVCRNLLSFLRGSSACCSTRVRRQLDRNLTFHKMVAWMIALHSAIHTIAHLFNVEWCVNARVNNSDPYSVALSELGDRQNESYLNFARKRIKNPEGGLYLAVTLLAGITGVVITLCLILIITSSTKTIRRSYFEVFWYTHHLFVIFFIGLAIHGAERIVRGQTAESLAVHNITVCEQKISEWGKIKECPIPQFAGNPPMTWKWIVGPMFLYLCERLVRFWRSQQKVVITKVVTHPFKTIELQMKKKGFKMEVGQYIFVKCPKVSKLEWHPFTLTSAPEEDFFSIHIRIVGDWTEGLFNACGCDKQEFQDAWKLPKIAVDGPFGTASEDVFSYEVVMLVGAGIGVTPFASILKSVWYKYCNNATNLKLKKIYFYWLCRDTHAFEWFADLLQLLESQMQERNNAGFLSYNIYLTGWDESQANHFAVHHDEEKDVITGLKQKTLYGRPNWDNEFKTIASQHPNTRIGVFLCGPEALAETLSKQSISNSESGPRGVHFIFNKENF

[19] = target: NADPH oxidase 4 (Homo sapiens) (UniProt Q9NPH5); test: NOX4-dependent H2O2 signal modulators, primary screen, NOX inhibitor project, cell-based, HEK293-NOX4, tetracycline-induced, Amplex Red fluorescence (AID 1160); details: 45 min, higher = more signal, called active from +8 up or from −8 down
Sequence of NADPH oxidase 4 (Homo sapiens) (Q9NPH5 whole entry, looked up): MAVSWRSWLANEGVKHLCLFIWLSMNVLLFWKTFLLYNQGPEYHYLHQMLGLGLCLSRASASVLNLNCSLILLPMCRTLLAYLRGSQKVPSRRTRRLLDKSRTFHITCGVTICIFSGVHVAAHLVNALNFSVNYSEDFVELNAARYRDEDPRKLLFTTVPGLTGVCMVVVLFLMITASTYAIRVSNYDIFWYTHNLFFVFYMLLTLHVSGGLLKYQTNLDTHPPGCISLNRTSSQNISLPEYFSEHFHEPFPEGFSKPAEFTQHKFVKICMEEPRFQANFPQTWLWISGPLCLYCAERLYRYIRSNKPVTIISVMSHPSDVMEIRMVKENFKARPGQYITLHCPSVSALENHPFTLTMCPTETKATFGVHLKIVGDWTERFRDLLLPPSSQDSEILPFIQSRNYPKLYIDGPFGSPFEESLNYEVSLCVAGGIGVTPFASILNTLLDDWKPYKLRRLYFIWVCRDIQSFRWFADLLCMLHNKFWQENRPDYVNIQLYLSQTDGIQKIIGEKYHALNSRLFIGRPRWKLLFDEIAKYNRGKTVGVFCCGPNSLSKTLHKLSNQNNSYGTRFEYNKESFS

[20] = target: NADPH oxidase 5 (Homo sapiens) (UniProt Q96PH1); test: NOX5-dependent H2O2 signal modulators, primary screen, NOX inhibitor project, cell-based, HEK293-NOX5, Amplex Red fluorescence (AID 1161); details: HEK293-NOX5, ionomycin, 45 min, higher = more signal
Sequence of NADPH oxidase 5 (Homo sapiens) (Q96PH1 whole entry, looked up): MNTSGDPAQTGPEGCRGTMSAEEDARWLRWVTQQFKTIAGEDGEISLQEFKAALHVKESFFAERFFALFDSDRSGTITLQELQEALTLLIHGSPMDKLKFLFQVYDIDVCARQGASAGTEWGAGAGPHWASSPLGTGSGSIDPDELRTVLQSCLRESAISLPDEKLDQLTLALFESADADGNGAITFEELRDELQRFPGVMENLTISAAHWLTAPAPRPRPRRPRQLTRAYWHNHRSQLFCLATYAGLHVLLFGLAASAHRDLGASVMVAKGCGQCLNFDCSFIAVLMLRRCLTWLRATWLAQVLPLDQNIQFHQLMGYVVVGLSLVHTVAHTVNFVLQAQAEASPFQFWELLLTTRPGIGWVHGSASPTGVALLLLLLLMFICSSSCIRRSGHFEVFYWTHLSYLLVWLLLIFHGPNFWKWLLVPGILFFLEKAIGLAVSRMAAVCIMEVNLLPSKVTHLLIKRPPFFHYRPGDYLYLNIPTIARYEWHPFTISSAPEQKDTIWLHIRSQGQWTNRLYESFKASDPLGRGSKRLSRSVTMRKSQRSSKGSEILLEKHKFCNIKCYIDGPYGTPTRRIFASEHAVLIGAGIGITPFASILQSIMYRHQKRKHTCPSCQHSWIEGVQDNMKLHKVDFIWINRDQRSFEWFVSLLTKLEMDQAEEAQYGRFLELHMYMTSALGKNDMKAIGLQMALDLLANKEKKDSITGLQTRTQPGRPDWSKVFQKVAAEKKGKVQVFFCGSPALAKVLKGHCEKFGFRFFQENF

SMILES | composite z-score [1] | z-score [2] | z-score [3] | z-score [4] | z-score [5] | composite z-score [6] | composite z-score [7] | composite z-score (Torsin-1A (Homo sapiens) [8]) | composite z-score (Torsin-1A (Homo sapiens) [9]) | composite z-score [10] | z-score [11] | composite z-score [12] | z-score [13] | z-score [14] | z-score [15] | z-score [16] | z-score [17] | z-score [18] | z-score [19] | z-score [20]
CCOC(=O)C[C@H]1[C@H](OC(=O)c2cc3ccccc3oc2=O)[C@@H](NC(=O)c2ccc3ccccc3n2)c2cc(OCCCO)ccc2N1C(=O)Cc1ccc(OC)cc1 | 0.155 | -0.593 (inactive) | -1.05 (inactive) | -1.23 (inactive) | -0.74 (inactive) | 0.386 | -0.0136 | -0.262 | -0.0557 | 1.56 | 0.116 (inactive) | 0.0774 | 8.66 (active) | 1.33 (inactive) | 0.635 (inactive) | 0.745 (inactive) | -0.0026 | 1.01 (inactive) | 1 (inactive) | 1.53
[N-]=[N+]=Nc1ccccc1C[C@]1(C(=O)O)COC(c2ccc(OCCCO)cc2)=N1 | -0.0485 | 0.0518 (inactive) | -0.812 (inactive) | 1.18 (inactive) | -0.313 (inactive) | -0.213 | -0.0405 | -2.54 | -1.52 | -1.14 | -0.541 (inactive) | 0.199 | 23.9 (active) | 8.27 (active) | 4.11 (inactive) | 0.935 (inactive) | -0.103 | -2.44 (inactive) | -0.992 (inactive) | -2.7
CCC1=C2CN(Cc3ccccc3)[C@@H](C(=O)Cc3ccccc3)C2C=CCC1 (stereo not given in full) | -0.245 | -3.57 (inactive) | 0.0518 (inactive) | -0.142 (inactive) | 1.73 (inactive) | 0.0145 | -0.0331 | -0.645 | -0.124 | 0.553 | 0.806 (inactive) | -0.0984 | 0.26 (inactive) | -1.13 (inactive) | 0.564 (inactive) | -2 (inactive) | 0.492 | -1.12 (inactive) | -1.42 (inactive) | -0.123
CN(C)CCCCCCNC(=O)[C@@H]1C[C@@H]2C(=O)N3CCC[C@H]3C(=O)N2[C@@H]1c1cccc(OCCO)c1 | 0.697 | -0.0705 (inactive) | 0.15 (inactive) | 0.151 (inactive) | 0.766 (inactive) | 0.656 | 1.06 | 1.99 | 1.43 | 1.54 | -0.305 (inactive) | 0.0231 | 3.6 (inactive) | 0.456 (inactive) | 0.77 (inactive) | 0.448 (inactive) | -0.701 | 1.03 (inactive) | -0.884 (inactive) | 0.837
C=CC[C@@H](OC(=O)Nc1ccc(OC)cc1)c1ccc(O)c(F)c1 | -0.115 | -4.67 (inactive) | -0.933 (inactive) | 2.26 (inactive) | 10.1 (active) | -0.716 | -0.106 | -0.0579 | 0.327 | 0.174 | 0.111 (inactive) | 0.109 | 2.93 (inactive) | -0.0384 (inactive) | -1.12 (inactive) | -0.113 (inactive) | -0.386 | -6 (inactive) | -2.91 (inactive) | -3.48
CCOC(=O)C[C@H]1[C@H](OC(=O)c2ccc(C(=O)c3ccccc3)cc2)[C@@H](NC(=O)c2ccc3ccccc3n2)c2cc(OCCCO)ccc2N1C(=O)Cc1ccc(OC)cc1 | -0.126 | -0.124 (inactive) | 0.458 (inactive) | -0.215 (inactive) | -0.357 (inactive) | 0.982 | -0.0521 | -0.077 | 0.292 | -0.381 | -1.61 (inactive) | 0.0782 | -0.17 (inactive) | 0.313 (inactive) | 1.57 (inactive) | 0.802 (inactive) | 0.793 | -1.71 (inactive) | -0.298 (inactive) | -0.856
COc1ccc([Si](C)(C)[C@H]2[C@H](CC(=O)N3Cc4ccccc4C[C@H]3CO)O[C@@]3(C(=O)N(Cc4ccc(N5CCOC5=O)cc4)c4ccccc43)[C@@H]2C)cc1 | -0.0993 | -3.64 (inactive) | -0.3 (inactive) | 1.38 (inactive) | -1.01 (inactive) | -0.0564 | -0.176 | 0.787 | 0.438 | 2.05 | -0.742 (inactive) | -0.0611 | 8.34 (active) | 1.85 (inactive) | 0.863 (inactive) | 0.82 (inactive) | 0.718 | -0.659 (inactive) | 0.611 (inactive) | -0.344
COc1cc(C(O)C2C=CC3C(=O)N(C)C(=O)C3N2Nc2ccccc2)cc(OC)c1OC (stereo not given) | 0.238 | 0.338 (inactive) | -0.426 (inactive) | 0.246 (inactive) | -0.944 (inactive) | 1.06 | 0.813 | 0.892 | 1.17 | -0.153 | -0.283 (inactive) | 0.923 | 1.28 (inactive) | 1.01 (inactive) | 0.508 (inactive) | 1.07 (inactive) | -0.802 | -1.41 (inactive) | -2.12 (inactive) | -2.14
CC(C)(C)OC(=O)CC[C@@]1(C(=O)NCC(O)CO)N=C(c2ccc(OCCCO)cc2)O[C@@H]1c1ccccc1CN=[N+]=[N-] (stereo not given in full) | 0.167 | 0.0366 (inactive) | -0.719 (inactive) | 1.98 (inactive) | -0.424 (inactive) | 1.14 | -0.0021 | 1.48 | 0.654 | -0.157 | 0.399 (inactive) | 0.258 | 25.3 (active) | 5.67 (inactive) | 0.814 (inactive) | 0.936 (inactive) | 0.906 | 1.18 (inactive) | 0.87 (inactive) | 0.416
